# Assay outcomes (PubChem BioAssay)
# SENP8 block-1: SENP8 protease inhibition; Q96LD8; purified SENP8, Z-RLRGG-aminoluciferin cleavage, luminescence; inhibition, % at 10 µM; 1.2% of 330,000 active; in the data active = inhibition above about 50%
# SENP8 block-2: SENP8 (human) protease inhibition | Q96LD8 | recombinant SENP8, Nedd8 substrate fluorescence | inhibition, % at 20 µM | 0.64% of 360,000 active; in the data active = inhibition mostly above about 40%, no sharp cut-off; inactive = mostly below about 27%
# SENP6 block: blocks the human protease SENP6; 1.8% of 330,000 active; AID 2599; inhibition, % at 10 µM; Recombinant SENP6 catalytic domain, aminoluciferin luminescence;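 active = inhibition above about 50% at the single tested dose, limit read from the data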
# Target sequence (Q9GZR1 628-1112 limits assumed): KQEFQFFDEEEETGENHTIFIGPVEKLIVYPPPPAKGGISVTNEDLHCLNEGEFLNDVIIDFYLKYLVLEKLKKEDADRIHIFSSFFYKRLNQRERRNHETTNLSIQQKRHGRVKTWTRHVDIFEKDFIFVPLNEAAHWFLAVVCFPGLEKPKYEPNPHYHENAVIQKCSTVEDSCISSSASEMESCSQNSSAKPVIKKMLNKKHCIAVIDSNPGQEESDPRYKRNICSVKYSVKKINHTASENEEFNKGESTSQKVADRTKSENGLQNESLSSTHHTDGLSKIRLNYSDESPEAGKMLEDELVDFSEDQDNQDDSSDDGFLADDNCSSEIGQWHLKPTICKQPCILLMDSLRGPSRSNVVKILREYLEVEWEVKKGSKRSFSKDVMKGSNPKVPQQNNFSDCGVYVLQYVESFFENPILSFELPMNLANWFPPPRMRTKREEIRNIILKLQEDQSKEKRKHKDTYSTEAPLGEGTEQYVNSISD
# HSP90 refold inh: HSP90 refolding inhibition in rabbit reticulocyte lysate; luciferase refolding luminescence, 3 h; inhibition, % at 5.6 µM; 0.91% of 290,000 active; AID 1789;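 active = inhibition above the screen-wide mean plus 3 SD, computed separately per campaign, cut at about 16% in these data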;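 note: inhibitors lower the luminescence because luciferase stays unfolded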
# SENP7 inh: SENP7 protease inhibition | recombinant SENP7, Z-RLRGG-aminoluciferin luminescence, 40 min | Q9BQF6 | 1.5% of 330,000 active | inhibition, % at 5 µM | AID 434973;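 active = inhibition above about 50% at the single test dose, limit read from the data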
# Numbers stand for hits; - = inactive; . = no result given. This is a sample that favours compounds with a hit; in the whole collection about 2.7% have one here.
SMILES,SENP8 block-1,SENP8 block-2,SENP6 block,HSP90 refold inh,SENP7 inh
COc1ccc(-n2c(C)c([N+](=O)[O-])c3ccc(O)c(CN(C)C)c32)cc1,-,42,-,-,-
CCOc1ccc(S(=O)(=O)Nc2cc(SCC(=O)O)c(O)c3ccccc23)cc1,.,46,.,-,.
CCN1CCN(C(=O)Nc2cc(Cl)ccc2OC)CC1,-,-,-,-,-
O=C(COC(=O)COc1ccc2c(c1)CCC2)Nc1ccccc1,-,-,-,.,-
N#C/C(=C(/O)c1ccc2c(c1)OCO2)c1nc2cc(C(F)(F)F)ccc2s1,54,-,-,-,-
CCOC(=O)N1CCN(C2=C(NS(=O)(=O)c3ccc(Br)cc3)C(=O)c3ccccc3C2=O)CC1,.,53.9,.,.,.
O=C(c1ccccc1)n1ccc(-c2cnc(-c3ccccc3)s2)n1,67.5,-,56.6,-,90.1
Cc1nccc(-c2cccc(N/N=C(\C#N)C(=O)c3ccccc3)c2)n1,-,37.9,-,-,-
CC(=O)N(C)c1ccc(N2CCOCC2)c2c1C(=O)c1ccccc1C2=O,-,-,-,.,-
CCS(=O)(=O)c1ccc2oc(Nc3ccccc3Br)nc2c1,87,-,92,-,95
COc1cc(NC(=O)c2cc(Cl)nnc2Cl)cc(OC)c1OC,-,-,-,-,-
O=C(c1ccco1)N1CCN(c2ccc([N+](=O)[O-])cc2F)CC1,-,-,-,-,-
CCN(CC(=O)NC)S(=O)(=O)c1ccc(C)cc1,-,-,-,-,-
Cn1c(=O)c2c(nc(Sc3ccccc3N)n2C)n(C)c1=O,-,-,-,-,-
CCc1noc(C)c1C(=O)N1CCCSC1=Nc1ccccc1,-,-,-,.,-
O=C(O)c1ccc(N=Nc2c(O)[nH]c3cc(Cl)ccc23)cc1,95,-,97,-,97
Nc1[nH]n2c(=O)c3c(nc2c1N=Nc1ccc(Cl)cc1)CCCC3,-,45.2,-,-,-
CCOC(=O)c1c2c(n(C)c1COC)C(=O)C(=O)c1ccc(Br)cc1-2,96.8,.,96.0,-,94.7
CC(C)N1CCC2(CC1)N=C(c1ccc3c(c1)OCO3)CC(c1cc(Cl)ccc1O)N2 (stereo not drawn),-,-,-,-,-
Cn1c(=O)c2cc3ccc(Cl)cc3nc2n(C)c1=O,-,-,-,-,-
Cc1ccccc1CNC(=O)c1ccccc1C(=O)O,-,-,-,16,-
CCCCNc1ccc2nsnc2c1[N+](=O)[O-],-,-,67,-,-
Cn1cccc1/C=C1\SC(=S)N(NC(=O)c2ccc(F)cc2)C1=O,-,52,-,-,-
NC1=C(Cl)C(=O)c2ccccc2C1=O,.,83,.,.,.
Cc1ccc(-c2c(=O)n(O)c3ccccc3[n+]2[O-])cc1,-,-,-,-,-
SMILES,SENP8 block-1,SENP8 block-2,SENP6 block,HSP90 refold inh,SENP7 inh
NS(=O)(=O)c1ccc(N/N=C/c2ccc(O)c(O)c2O)c([N+](=O)[O-])c1,.,105.5,.,-,.
COc1ccc(-c2cn3c(C)c(C(=O)N4CCc5ccccc5C4)sc3n2)cc1,-,-,-,19.0,-
COc1ccccc1C=NNC(=O)NN=Cc1ccccc1OC,.,-,.,.,.
COc1cccc(NC(=S)N/N=C2\CC3CCC2(C)C3(C)C)c1 (stereo not drawn),-,-,-,-,-
Nn1cnnc1N/N=C/c1cc(Br)cc(Br)c1O,-,-,-,68,-
Cc1ccccc1NC1=C(C(=O)c2ccccc2)N(C)S(=O)(=O)c2ccccc21,-,43,-,-,-
Cc1c(C)c2ccc(OCC(=O)N3CCC(C(=O)O)CC3)cc2oc1=O,-,-,-,16.1,-
CCOC(=O)N1CCN(C2=C(NS(=O)(=O)c3ccccc3)C(=O)c3ccccc3C2=O)CC1,-,54.2,-,-,-
CN1C(=O)C(N=Nc2ccccc2C(=O)O)N(C)C1=S (stereo not drawn),86.4,-,88.8,-,-
CCN1C(=O)/C(=C/C=C2\C=CN(CC)c3ccccc32)SC1=S,.,63.9,.,-,.
CC(C)=CCc1c2c(c3occ(-c4ccc(O)c(O)c4)c(=O)c3c1O)C=CC(C)(C)O2,.,-,.,.,.
NC(=S)N=Nc1c(O)cc(O)c2[nH]c(=O)ccc12,.,75,.,.,.
COc1ccc(C)cc1-n1c(SCC(=O)N2CCOCC2)nc2ccccc2c1=O,.,-,.,.,.
CCN1CCN(C2=C(NS(=O)(=O)c3ccccc3)C(=O)c3ccccc3C2=O)CC1,-,57.9,-,-,-
O=C(N=Nc1c(O)[nH]c2ccccc12)c1ccc2c(c1)OCO2,-,-,65.6,-,90.6
CC(=O)Nc1ccc(NC(=O)Oc2ccccc2)cc1,-,-,-,-,-
O=C(N/N=C/C=C\c1ccccc1[N+](=O)[O-])c1ccccn1,-,-,-,-,-
CSC1=NC=C(C#N)C2=NC(c3c(Cl)cccc3Cl)NN12 (stereo not drawn),.,52,.,.,.
Fc1cccc(-c2ncc(-c3ccccc3)o2)c1,.,-,.,.,.
O=[N+]([O-])c1ccc2nc(-c3ccc(Cl)cc3)n(OCc3ccccc3)c2c1,-,-,74.5,-,59.8
CC(c1ccccc1)C1CC(=O)N(Cc2ccco2)C1=O (stereo not drawn),-,-,-,-,-
O=C(CSc1nnc(-c2cccnc2)o1)c1cc2ccccc2oc1=O,-,-,-,-,-
CC(C)[C@H](NC(=O)c1ccccc1)C(=O)OCC(=O)NCc1ccc2c(c1)OCO2,-,-,-,.,-
CCCCCCN1CCN(C2CN(Cc3cn(Cc4cc(C)cc(C)c4)nn3)S(=O)(=O)C2)CC1 (stereo not drawn),.,-,.,.,.
CCc1ccc(OCc2ccc(C(=O)NCc3ccccn3)o2)cc1,-,-,-,17,-
SMILES,SENP8 block-1,SENP8 block-2,SENP6 block,HSP90 refold inh,SENP7 inh
COc1ccccc1NC1=C(NC(C)=O)C(=O)c2ccccc2C1=O,.,-,.,-,.
CC(=O)NNC(=O)c1[nH]c2ccc(Br)cc2c1-c1ccccc1,-,-,-,-,-
O=C(Nc1ccc([N+](=O)[O-])cc1)C(=O)Nc1cccc(C(=O)O)c1,97,-,99,78,99
Cn1c(O)c(/C=N/NC(=O)c2cc3ccccc3cc2O)c2ccccc21,92.8,-,97.1,-,-
O=S(=O)(Nc1c(S(=O)(=O)c2ccccc2)c2nc3ccccc3nc2n1C1CCCCC1)c1ccccc1,.,-,.,-,.
COC(=O)[C@H](CC(C)C)NC(=O)N1CCN(c2cccc(C(F)(F)F)c2)CC1,-,-,-,-,-
O=c1[nH]c(Nc2ccccn2)cc2ccccc12,87,-,91,.,93
Cc1cc(C)n(CCCNC(=O)c2ccco2)n1,-,-,-,.,-
CC(=O)NC(c1cccs1)c1cc([N+](=O)[O-])c2cccnc2c1O (stereo not drawn),.,45.3,.,-,.
CC(=O)c1c(C)oc2c1C(=O)c1ccccc1C2=O,.,40.9,.,-,.
CCC(=O)N/N=C/c1ccc(-c2ccc([N+](=O)[O-])cc2)o1,-,-,-,-,-
Cc1ccc(S(=O)(=O)N2CCC(C(=O)N3CC(C)OC(C)C3)CC2)cc1 (stereo not drawn),-,-,-,-,-
